In the supplement of paper PMC13380429:

test system: Vero E6 infected with SARS-CoV-2; experiment: morphology score (similarity to uninfected cells); higher = more like uninfected cells; details: 24 h

SMILES	morphology score
COCC(=O)Nc1c(I)c(C(=O)NCC(O)CO)c(I)c(C(=O)N(C)CC(O)CO)c1I (stereo not given) [iopromide] (10 µM)	-0.11
CCn1c(N)c(C(=O)NC)c(=O)c2ccc(C#C[C@@](C)(O)COC)nc21 (10 µM)	0.464
CCOc1nc2cccc(C(=O)OC(C)OC(=O)OC3CCCCC3)c2n1Cc1ccc(-c2ccccc2-c2nn[nH]n2)cc1 (stereo not given) [candesartan-cilexetil] (10 µM)	0.13
CC[C@@H]1/C=C(\C)C[C@H](C)C[C@H](OC)[C@H]2O[C@@](O)(C(=O)C(=O)N3CCCC[C@H]3C(=O)O[C@H](/C(C)=C/[C@@H]3CC[C@@H](O)[C@H](OC)C3)[C@H](C)[C@@H](O)CC1=O)[C@H](C)C[C@@H]2OC [ascomycin] (10 µM)	0.0662
Oc1cc(O)c2c(c1)O[C@H](c1ccc(O)c(O)c1)[C@H](O)[C@H]2c1c(O)cc(O)c2c1O[C@H](c1ccc(O)c(O)c1)[C@H](O)C2 [procyanidin-B-2] (10 µM)	0.114
CCCn1cnc2c1c(=O)n(CCCCC(C)=O)c(=O)n2C [propentofylline] (10 µM)	0.065
O=C(NO)c1cnc(N2CCN(S(=O)(=O)c3ccc4ccccc4c3)CC2)nc1 (10 µM)	-0.145
COC1CCN(c2cccc(-c3cc(NC(C)=O)nc(-n4nc(C)cc4C)n3)n2)CC1 (10 µM)	-0.0121
Cc1ccc(NC(=O)c2cccc(N(C)C)c2)cc1NC(=O)c1ccc(O)cc1 (10 µM)	-0.0598
CO[C@H]1CC=C2CCN3CCC4=C(CC(=O)OC4)[C@]23C1 (10 µM)	0.059
Nc1ncnc2c1c(-c1cccc(OCc3ccccc3)c1)cn2C1CC(CN2CCCC2)C1 (stereo in doubt) (0.833333 µM)	0.0762
COc1cc2ncnc(Nc3ccc(Oc4ccccc4)cc3)c2cc1OC [SRC-kinase-inhibitor-I] (0.833333 µM)	0.0162
COc1cccc2cc(-c3nc([C@H]4CC[C@H](C(=O)O)CC4)n4ncnc(N)c34)[nH]c12 (0.833333 µM)	0.174
CC(C)C1=C2[C@H]3CC[C@@H]4[C@@]5(C)CC[C@H](OC(=O)CC(C)(C)C(=O)O)C(C)(C)[C@@H]5CC[C@@]4(C)[C@]3(C)CC[C@@]2([C@@H](O)CN(CCN(C)C)Cc2ccc(Cl)cc2)CC1=O (10 µM)	0.203
Nc1ncnc2c1c(-c1ccc(Oc3ccccc3)cc1)nn2C1CCCC1 (10 µM)	-0.00746
CC(C)[C@@H]1C(=O)N(S(C)(=O)=O)[C@@H]2CCN(C(=O)/C=C/CN3CCCCC3)[C@H]21 (10 µM)	0.0406
CCCCC(CC)CCC(CC(C)C)OS(=O)(=O)O (stereo not given) [sodium-tetradecyl-sulfate] (10 µM)	0.0389
OCC(O)CN1CCN(c2ccccc2)CC1 (stereo not given) [dropropizine] (10 µM)	0.106
NC(=O)[C@@H]1CC[C@@H]2CN1C(=O)N2OS(=O)(=O)O [avibactam] (10 µM)	0.0638
Cc1nn(-c2ccccc2)c(C)c1/C=N/N1CCN(Cc2ccccc2)CC1 (10 µM)	0.00911

SMILES	morphology score
NNC(=O)CSc1nc2scc(-c3ccccc3)c2c(=O)n1-c1ccccc1 (10 µM)	-0.0192
Cc1ccc(-c2n[nH]c3c2C(c2cccc(O)c2)N(c2ccc(C(=O)O)cc2)C3=O)cc1 (stereo not given) (10 µM)	0.169
CCCC[C@H](NC(C)=O)C(=O)N[C@H]1CC(=O)NCCCC[C@@H](C(=O)O)NC(=O)[C@H](Cc2c[nH]c3ccccc23)NC(=O)[C@H](CCCNC(=N)N)NC(=O)[C@@H](Cc2ccccc2)NC(=O)[C@H](Cc2c[nH]cn2)NC1=O [bremelanotide] (10 µM)	0.067
CC(C)NC[C@@H](C(=O)N1CCN(c2ncnc3c2[C@H](C)C[C@H]3O)CC1)c1ccc(Cl)cc1 (10 µM)	0.0963
C[C@@H]1O[C@@H]1P(=O)(O)O (10 µM)	0.00316
O=C1NN(C(=O)Nc2ccc(Br)cc2)[C@@H](c2ccccc2)[C@@H]1c1ccccc1 (10 µM)	-0.176
Cn1c(=O)c2[nH]cnc2n(C)c1=O [aminophylline] (10 µM)	0.187
CCc1cccc(N(C)C(=N)Nc2cccc3ccccc23)c1 [aptiganel] (10 µM)	0.0916
COc1ccc2c3c1O[C@H]1C[C@@H](O)C=C[C@@]31CCN(C)C2 [galantamine] (10 µM)	0.113
CN[C@@H](C)C(=O)N[C@H]1CCCC[C@H]2CC[C@@H](C(=O)N[C@@H](c3ccccc3)c3cn(CCCCc4ccc(CCCCn5cc([C@@H](NC(=O)[C@@H]6CC[C@@H]7CCCC[C@H](NC(=O)[C@H](C)NC)C(=O)N76)c6ccccc6)nn5)cc4)nn3)N2C1=O (10 µM)	0.155
COc1cc(/C=C(\C#N)C(N)=O)cc(CSc2nc3ccccc3s2)c1O [tyrphostin-AG-825] (10 µM)	-0.108
C[C@]12C=CC(=O)C=C1CC[C@@H]1[C@@H]2C(=O)C[C@@]2(C)[C@H]1CC[C@]2(O)C(=O)CO [prednisone] (10 µM)	-0.177
CC[C@H]1OC(=O)[C@@](C)(F)C(=O)[C@H](C)[C@@H](O[C@@H]2O[C@H](C)C[C@H](N(C)C)[C@H]2O)[C@](C)(OC)C[C@@H](C)C(=O)[C@H](C)[C@H]2N(CCCCn3cc(-c4cccc(N)c4)nn3)C(=O)O[C@]12C [solithromycin] (10 µM)	0.351
COC1=C[C@@H]2[C@@H]3Cc4ccc(OC)c(O)c4[C@]2(CCN3C)CC1=O [sinomenine] (10 µM)	0.141
O=C1C(=C(O)/C=C/c2ccc(O)cc2)C(=O)[C@@](O)([C@@H]2O[C@H](CO)[C@@H](O)[C@H](O)[C@H]2O)C(=O)[C@H]1[C@@H]1O[C@H](CO)[C@@H](O)[C@H](O)[C@H]1O (10 µM)	0.0573
CO/N=C(\C(=O)N[C@@H]1C(=O)N2C(C(=O)OCOC(=O)C(C)(C)C)=C(C)CS[C@H]12)c1csc(N)n1 [cefetamet-pivoxil] (10 µM)	0.225
C=CCn1c(=O)c2cnc(Nc3ccc(N4CCN(C)CC4)cc3)nc2n1-c1cccc(C(C)(C)O)n1 (10 µM)	-0.0169
Nc1ccc(S(=O)(=O)NC(=O)c2ccccc2)cc1 [sulfabenzamide] (10 µM)	0.0893
CCN(CC)C(=O)Nc1ccc(OCC(O)CNC(C)(C)C)c(C(C)=O)c1 (stereo not given) [celiprolol] (10 µM)	0.118
CC(C)c1onc(-c2c(Cl)cccc2Cl)c1COc1ccc(/C=C/c2cccc(C(=O)O)c2)c(Cl)c1 (10 µM)	0.151
